The source of these data is PubChem BioAssay (Tox21).

Records with an inconclusive call do not appear. Calls of active or inactive are those of the source. Unless noted, calls follow the shape of the full dose curve.
% is scaled to controls: 0 for no effect and ±100 for the full control effect.

A short description of one assay: qHTS assay to identify small molecule antagonists of the estrogen related receptor (ERR) signaling pathway from Tox21 library (AID 1224848; active = well fitted inhibition curve with a large enough effect in the repeat runs; also: nearly all actives have a fitted effect of over 50% in size; also: potency is read from the fitted curve at half-maximal effect). The following applies: ERR reporter cell line, luciferase antagonist mode, 18 h; series mostly up to 92.4 µM; activity, negative = inhibition: at the top concentration. A digest of the protocol:
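Antagonist-mode screen of the Tox21 10K library in an NTP-provided ERR reporter cell line; 18 h compound exposure at 37 C, luminescence measured with ONE-Glo.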
Background: In qHTS, concentration-response curves come from the screen itself.
As to `OCCN1CCN(CCCN2c3ccccc3Sc3ccc(Cl)cc32)CC1`, the Potency was 29.8 µM (active).

For `CCCCCC[C@@H](O)C/C=C\CCCCCCCC(=O)O`, the “activity, negative = inhibition” value was -0.212% (inactive).

As for `Clc1ccc(Nc2nnc(Cc3ccncc3)c3ccccc23)cc1`, the Potency is 11.9 µM (active).

As for `O=C=Nc1cccc(C(F)(F)F)c1`, the Potency is 60.7 µM (active).

For `CC(C)(C)CC(=O)OCC(=O)[C@@]1(O)CC[C@H]2[C@@H]3CCC4=CC(=O)C=C[C@]4(C)[C@H]3[C@@H](O)C[C@@]21C`, the Potency was 26.6 µM (active).

Regarding `Cc1ccc2c(Br)cc(Br)c(O)c2n1`, the Potency is 8.41 µM (active).

A further assay can be described thus: qHTS assay to identify small molecule agonists of the estrogen related receptor (ERR) signaling pathway from Tox21 library (AID 1224849). Also: nearly all actives have a fitted effect of over 15% in size. The following applies: ERR reporter cell line, ONE-Glo luciferase, 18 h; at 92.4 µM (top of the series) unless noted. The gist of the method:
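ERR reporter cell line (NTP) seeded, rested 6 h at 37 C/5% CO2, then pinned with Tox21 compounds in DMSO. After 18 h at 37 C, ONE-Glo luciferase luminescence was read following 30 min at room temperature.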
Take `Cc1cccc(O)c1N`: the activity change, positive = activation is -14.7% (inactive).

Turning to `CC(=O)Nc1ccc(C)cc1C`, the activity change, positive = activation is 0.262% (inactive).

Turning to `NC(=O)c1ccncc1`, the activity change, positive = activation is 6.51% (inactive).

Consider `OCCN1CCN(CCCN2c3ccccc3Sc3ccc(Cl)cc32)CC1`, for which the activity change, positive = activation is -48% [at 42.5 µM] (inactive).

Consider `CCCCCC[C@@H](O)C/C=C\CCCCCCCC(=O)O`, for which the activity change, positive = activation is -0.13% (inactive).

As to `OC1(c2ccccc2)CCNCC1`, the activity change, positive = activation is 5.89% [at 42.5 µM] (inactive).

Consider `C=C/C(C)=C/C/C=C(\C)CCC=C(C)C`, for which the activity change, positive = activation was -20.3% (inactive).

For `CCC(C)(C)OC`, the activity change, positive = activation was -8.72% (inactive).

In the case of `O=[N+]([O-])c1cc(C2CCCCC2)c(O)c([N+](=O)[O-])c1`, the activity change, positive = activation was -69.4% (inactive).

Regarding `Clc1ccc(Nc2nnc(Cc3ccncc3)c3ccccc23)cc1`, the activity change, positive = activation is -42.3% [at 42.5 µM] (inactive).

In the case of `O=C=Nc1cccc(C(F)(F)F)c1`, the activity change, positive = activation was -56.5% (inactive).

Turning to `CCCCC(CC)CN` (centres undefined), the activity change, positive = activation was 2.45% (inactive).

For the molecule `CC(C)=CCC/C(C)=C/CC/C(C)=C/C(=O)OCC(=O)[C@@]1(O)CC[C@H]2[C@@H]3CCC4=CC(=O)C=C[C@]4(C)[C@H]3[C@@H](O)C[C@@]21C`, the activity change, positive = activation is -50.7% [at 42.5 µM] (inactive).

As to `CC(C)(C)CC(=O)OCC(=O)[C@@]1(O)CC[C@H]2[C@@H]3CCC4=CC(=O)C=C[C@]4(C)[C@H]3[C@@H](O)C[C@@]21C`, the activity change, positive = activation was -49.3% [at 42.5 µM] (inactive).

In the case of `COc1ccc(OC(=O)N(CC(=O)O)Cc2ccc(OCCc3nc(-c4ccccc4)oc3C)cc2)cc1`, the activity change, positive = activation is -6.74% [at 42.5 µM] (inactive).

As for `Cc1ccc2c(Br)cc(Br)c(O)c2n1`, the activity change, positive = activation is -65.3% [at 42.5 µM] (inactive).

Regarding `c1csc(SSc2cccs2)c1`, the activity change, positive = activation is -56.7% (inactive).

With `C/C=C\C/C=C/CCCCCCCCOC(C)=O`, the activity change, positive = activation was -15% (inactive).
